The nature of assay [1]: Cellular Toxicity (caspase-3) Jurkat (AID 655).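 Also: cells exposed to compound for 16 h at 37 °C before reading.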 The following applies: Jurkat caspase-3 activation, luminescence, DMSO = 0%, tamoxifen = 100%; at 92.2 µM (top of the series). The gist of the method:
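Luminescent caspase-3/7 readout (aminoluciferin substrate cleavage) in human T-cell leukemia Jurkat cells after 16 hr compound exposure. Concentration-response normalized to DMSO and 100 uM tamoxifen; AC50 by standard Hill equation.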

Assay [2] can be described thus: Cell Viability - LYMP2-001 (AID 921).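 Also: cells exposed to compound for 24 h at 37 °C; 0% = DMSO only and full inhibition = tetraoctylammonium bromide control wells; nearly all actives have a fitted effect of over 70% in size.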 The method, boiled down: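 CellTiter-Glo luminescence (intracellular ATP) after 24 hr compound exposure at 37 C, 2500 lymphoblastoid cells/well in complete medium. AC50 fitted with standard Hill equation; tetraoctylammonium bromide positive control.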
Assay [3] can be described thus: MultiTox-Fluor Cytotoxicity Assay - LYMP1-001 - Dead Cells (AID 946).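 Also: 0% = DMSO and 100% = tetraoctylammonium bromide.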 The method, boiled down:
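In this qHTS, 15 uM tetraoctylammonium bromide defined 100% and DMSO defined basal activity. Lymphoblastoid cells (LYMP1-001, 2500 per well) received compound for 16 hr at 37 C before a fluorogenic dead-cell substrate readout at 485/520 nm.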

Assay [4] in a line: MultiTox-Fluor Cytotoxicity Assay - LYMP1-002 - Live Cells (AID 955).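 Also: cells exposed to compound for 16 hours; % is scaled to controls: 0 for no effect and ±100 for the full control effect.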 The gist of the method: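 Cells were seeded at 2500 per well and incubated 5 hr. Compounds were then added for 16 hr at 37 C, followed by MultiTox-Fluor reagent for 60 min at room temperature and fluorescence reading of viable-cell protease signal.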
A short description of assay [5]: MultiTox-Fluor Cytotoxicity Assay - LYMP1-003 - Dead Cells (AID 961).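 Also: cells exposed to compound for 16 h at 37 °C; 0% = DMSO and 100% = tetraoctylammonium bromide; nearly all actives have a fitted effect of over 70% in size.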 The method, boiled down: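 Acute toxicity is scored as increased dead-cell protease activity in human lymphoblastoid LYMP1-003 cells after 16 h compound exposure in complete culture medium. Activity is normalized to DMSO basal and 15 uM tetraoctylammonium bromide as full response.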
Assay [6] in a line: Cell Viability - LYMP1-003 - Assay at 24 hr (AID 963).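 Also: plate controls were DMSO only for no effect and tetraoctylammonium bromide positive control for full effect.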 The method, boiled down: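 Cytotoxicity is scored as a concentration-dependent fall in ATP-linked luciferase signal in human lymphoblastoid LYMP1-003 cells treated 24 hr at 37 C in complete culture medium.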
Assay [7] is described as follows: Cell Viability - LYMP2-004 (AID 966).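 Also: cells exposed to compound for 24 h; nearly all actives have a fitted effect of over 65% in size.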 Also: potency is read from the fitted curve at half-maximal effect. The gist of the method: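 qHTS cytotoxicity: human lymphoblastoid line, 24 hr compound treatment, 37 C, complete medium. Viability read as cellular ATP via luciferase luminescence; tetraoctylammonium bromide served as positive control.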
Assay [8] can be described thus: Cell Viability - LYMP2-009 (AID 968).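 Also: cells exposed to compound for 24 h at 37 °C; nearly all actives have a fitted effect of over 55% in size.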 Also: potency is read from the fitted curve at half-maximal effect.
Assay [9] in a line: Cell Viability - LYMP2-002 (AID 977).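 Also: compound exposure lasted 24 h at 37 °C; plate controls were DMSO only for no effect and 92 µM tetraoctylammonium bromide for full effect.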 The gist of the method: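 In this qHTS viability screen, 2500 human lymphoblastoid cells per well receive compound for 24 hr at 37 C, and luciferase-based ATP luminescence gives the viability signal. Tetraoctylammonium bromide serves as positive control.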
A short description of assay [10]: Cell Viability - LYMP2-006 (AID 978).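 Also: cells exposed to compound for 24 hours; nearly all actives have a fitted effect of over 60% in size.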 Also: potency is read from the fitted curve at half-maximal effect. The method, boiled down:
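qHTS, 1536-well; 2500 cells/well, 5 hr 37 C; cpd 24 hr 37 C; CellTiter-Glo 30 min RT; luminescence. Tetraoctylammonium bromide pos. ctrl. AC50 via Hill eqn.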

A short description of assay [11]: Cell Viability - LYMP2-008 (AID 980). Also: nearly all actives have a fitted effect of over 60% in size. Also: potency is read from the fitted curve at half-maximal effect. The gist of the method: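 Cells seeded at 2500/well and rested 5 hr at 37 C; compounds added over a concentration range and incubated 24 hr at 37 C; CellTiter-Glo added, 30 min at room temperature; luminescence read and AC50 fitted with Hill model.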
A short description of assay [12]: Cell Viability - LYMP2-016 (AID 984).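 Also: cells exposed to compound for 24 hours at 37 °C; % is scaled to controls: 0 for no effect and ±100 for the full control effect; nearly all actives have a fitted effect of over 55% in size.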 The gist of the method:
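qHTS, 1536-well: 2500 LYMP2-016 cells/well, 5 hr 37 C, compound added, 24 hr 37 C, CellTiter-Glo 30 min RT, luminescence. Tetraoctylammonium bromide positive control. AC50 via Hill fit.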

Assay [13] is described as follows: qHTS assay for small molecule agonists of retinoid X receptor alpha signaling (AID 588544). The following applies: HEK293T RXRa-UAS-bla, beta-lactamase reporter, 18 h; 530 nm emission. For orientation: qHTS replaces the single test concentration by a dilution series.
Assay [14] can be described thus: qHTS assay for small molecule activators of the nuclear factor-kappa B (NF-kB) signaling pathway (AID 651749; active = well fitted activation curve with a large enough effect in the signal ratio; the % refers to the signal ratio; also: % of control where 0% means no effect). The following applies: NF-kB-bla ME-180 cells, beta-lactamase FRET ratio, 16 h; stronger effect = higher value. The gist of the method:
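Human ME-180 cervical cells with an NF-kB-bla construct; compounds added via 23 nL pin transfer, DMSO as vehicle; incubation 16 hr. Reporter activity measured by FRET disruption.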

Assay [15] in a line: qHTS assay for small molecule antagonists of the retinoid-related orphan receptor gamma (ROR-gamma) signaling pathway - cell viability counter screen (AID 720652; active = well fitted curve in the direction sought with a large enough effect in the repeat runs; an effect the other way counts as inactive or inconclusive;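 also: compound exposure lasted 16 hr before ATP read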; also: potency is read from the fitted curve at half-maximal effect). The gist of the method: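 Steps: seed CHO cells bearing TET-inducible ROR and ROR response element-luciferase; rest 5 hr at 37 C; add compound, then doxycycline; incubate 16 hr; add CellTiter-Glo and read luminescence as ATP-based viability.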

Assay [16] concerns CP194. As to the kind of experiment: qHTS profiling for inhibitors of Plasmodium falciparum proliferation (AID 504749). Also: nearly all actives have a fitted effect of over 60% in size. Also: potency is read from the fitted curve at half-maximal effect. The following applies: P. falciparum in erythrocytes, SYBR Green DNA, 72 h; series mostly up to 28.7 µM. The gist of the method:
(§1)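 Quantitative HTS: compounds pinned into medium, infected erythrocytes added (0.3% parasitemia, 2.5% hematocrit), 72 h culture at 37 C under 5% CO2. Saponin/Triton lysis with SYBR Green I, overnight RT, then fluorescence read.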

The subject of assay [17] is CP203. The description is as above. Conditions: P. falciparum in erythrocytes, SYBR Green DNA, 72 h; series mostly up to 28.7 µM. The gist of the method: as §1
In assay [18] the test system is CP211. The description is as above. The following applies: P. falciparum in erythrocytes, SYBR Green DNA, 72 h; series mostly up to 28.7 µM. The method, boiled down: as §1
For assay [19], the system named is CP266. The description is as above. Conditions: P. falciparum in erythrocytes, SYBR Green DNA, 72 h; series mostly up to 28.7 µM. The gist of the method: as §1
Assay [20] has as its system CP325. Described as above. The following applies: P. falciparum in erythrocytes, SYBR Green DNA, 72 h; series mostly up to 28.7 µM. The method, boiled down: as §1

Several values for one entry are separate records, joined by “and”; a condition that tells them apart may be missing. Equal values may be shown once. Inconclusive results are not listed. Activity calls are given as the source filed them. Unless noted, calls follow the shape of the dose curve; as a rule, active = well fitted curve in the direction sought with a large enough effect; inconclusive = small, poorly fitted or top-dose-only effect, or another doubt; inactive = no such curve, though single readings can be large; an effect the other way counts as inactive or inconclusive.

Regarding `C/C=C\c1ccc(OC)cc1`, the caspase-3 activation in assay [1] was -0.717% (inactive). The Potency entry in assay [2], in assay [3], in assay [4], in assay [5], in assay [6] and in assay [7] was “inactive” each time. The Potency entry in assay [8], in [9], in assay [10], in assay [11], in assay [12] and in [15] was “inactive” throughout. In addition, the Potency entry in assay [16], in assay [17], in assay [18], in [19] and in assay [20] was “inactive” in each case. Moreover, the max response in [13] is -9.52%. For the same compound, in assay [14], the activation was -0.604% (inactive).

Regarding `Cc1cccc([N+](=O)[O-])c1C`, in assay [1], the caspase-3 activation is 0.0783% (inactive). The Potency entry in [2], in assay [3], in assay [4], in [5], in assay [6] and in assay [7] was “inactive” each time. The Potency entry in assay [8], in [9], in assay [10], in [11], in assay [12] and in [15] was “inactive” each time. Further, the max response in [13] was -8% and -5.71%. The activation in assay [14] was -0.813% (inactive) and -0.315% (inactive).

As to `CN1CC[C@H](CN2c3ccccc3Sc3ccccc32)C1`, the Potency in assay [17] was 9.53 µM (active); in [20] it was 15.1 µM (active). For the same compound, in assay [19], the Potency result is “inactive”.

For the compound `O[C@@H]([C@H](O)[C@@H](O)CBr)[C@@H](O)CBr`, in assay [1], the caspase-3 activation was 0.213% (inactive). Also, the Potency entry in [2], in assay [3], in assay [4], in assay [5], in assay [6] and in assay [7] was “inactive” throughout. In addition, the Potency entry in assay [8], in assay [9], in [10], in [11], in assay [12] and in assay [15] was “inactive” throughout. The max response in [13] was -11.8%.

In the case of `CC1(C)CC(N=C=O)CC(C)(CN=C=O)C1` (centres undefined), in assay [1], the caspase-3 activation was 0.941% (inactive). For the same compound, the Potency entry in assay [2], in assay [3], in [4], in assay [5], in assay [6] and in assay [7] was “inactive” each time. Also, the Potency entry in [8], in assay [9], in assay [10], in assay [11], in assay [12] and in assay [15] was “inactive” in each case. For the same compound, the max response in assay [13] is 0.0281% and -13.4%. The activation in [14] was -0.293% (inactive) and -0.0815% (inactive).

In the case of `CCC(O)OC(O)CC` (centres undefined), the caspase-3 activation in [1] is 0.389% (inactive) and 0.685% (inactive). For the same compound, the Potency entry in assay [2], in [3], in assay [4], in [5], in [6] and in assay [7] was “inactive” each time. For the same compound, the Potency result in [8], in assay [9], in assay [10], in assay [11], in assay [12] and in assay [15] was “inactive” throughout. The max response in [13] was -2.11% and -3.85% and -13.7%. The activation in [14] is 0.14% (inactive) [middle of 4 runs].

`O=C1c2ccccc2C(=O)C1c1ccc2ccccc2n1`: in assay [1], the caspase-3 activation is -10.4% (inactive). The Potency entry in assay [2], in assay [3], in assay [4], in assay [5], in [6] and in assay [7] was “inactive” throughout. Besides, the Potency entry in [9] and in [12] was “inactive” each time. Moreover, the Potency in [10] was 39.8 µM (active); in [15], 33.5 µM (active). Further, the max response in assay [13] amounted to 16.7%. Besides, in [14], the activation is -1.78% (inactive) and 4.34% (inactive).

With `NC1=NC(S)C2N=CN=C2N1` (centres undefined), the Potency in [7] was 7.94 µM (active); in [8] it was 15.8 µM (active); in [11], 3.16 µM (active). Besides, in assay [14], the activation is 0.298% (inactive). Besides, the Potency entry in [16], in [17], in assay [18], in assay [19] and in [20] was “inactive” throughout.

(Values after PubChem BioAssay (NCATS).)
